Reference: PubChem BioAssay AID1159580 (chemical genetic matrix, 2015)
Among all 5,500 compounds or so, about 2,000 (36%) were called active. Not shown: some 18% with an inconclusive outcome. No stated cut-off is given here; in the data, active means normalized growth mostly below about 0.91 (no sharp cut-off); inconclusive means no clear call, values can overlap the other calls; inactive means mostly above about 0.92. Some of the results follow.

Experiment: chemical genetic growth profiling, strain panel (AID 1159580);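 further: tested at 20 µM; growth read once vehicle control cultures reached saturation at 30 °C; 1 = growth at the plate median or of vehicle wells; lower values mean less growth of the strain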
Conditions: S. cerevisiae deletion strains, growth OD

Measured: normalized growth

O=C1c2ccccc2C(=O)c2c(O)c(O)cc(O)c21
active: locus YAL021C, strain ccr4, hits give low values 0.105 | locus YAL026C, strain drs2, hits give low values 0.209 | locus YAL030W, strain snc1, hits give low values 0.471 | locus YBL061C, strain skt5, hits give low values 0.403 | locus YBR009C, strain hhf1, hits give low values 0.415 | locus YBR023C, strain chs3, hits give low values 0.35 | locus YBR171W, strain sec66, hits give low values 0.541 | locus YBR231C, strain swc5, hits give low values 0.228 | locus YBR279W, strain paf1, hits give low values 0.478 | locus YCL011C, strain gbp2, hits give low values 0.436 | locus YCL016C, strain dcc1, hits give low values 0.492 | locus YCL061C, strain MRC1, hits give low values 0.503 | locus YCL069W, strain vba3, hits give low values 0.426 | locus YCR088W, strain abp1, hits give low values 0.548 | locus YDL005C, strain med2, hits give low values 0.114 | locus YDL040C, strain nat1, hits give low values 0.639 | locus YDR001C, strain nth1, hits give low values 0.583 | locus YDR069C, strain doa4, hits give low values 0.22 | locus YDR137W, strain rgp1, hits give low values 0.136 | locus YDR159W, strain sac3, hits give low values 0.475 | locus YDR195W, strain ref2 0.766 | locus YDR297W, strain sur2, hits give low values 0.47 | locus YDR334W, strain swr1, hits give low values 0.206 | locus YDR335W, strain msn5, hits give low values 0.386 | locus YDR392W, strain spt3, hits give low values 0.164 | locus YEL003W, strain gim4, hits give low values 0.392 | locus YEL037C, strain rad23, hits give low values 0.421 | locus YEL061C, strain CIN8 (second series), hits give low values 0.494 | locus YER015W, strain faa2, hits give low values 0.323 | locus YER016W, strain bim1, hits give low values 0.505 | locus YER111C, strain swi4, hits give low values 0.223 | locus YER155C, strain BEM2 (second series), hits give low values 0.248 | locus YFR010W, strain ubp6, hits give low values 0.412 | locus YGL167C, strain pmr1, hits give low values 0.212 | locus YGL173C, strain kem1, hits give low values 0.193 | locus YGL227W, strain vid30, hits give low values 0.627 | locus YGL240W, strain doc1, hits give low values 0.383 | locus YGL253W, strain hxk2, hits give low values 0.262 | locus YHR013C, strain ard1, hits give low values 0.293 | locus YHR027C, strain rpn1, hits give low values 0.268 | locus YHR030C, strain SLT2, hits give low values 0.183 | locus YHR079C, strain IRE1, hits give low values 0.202 | locus YHR142W, strain chs7, hits give low values 0.242 | locus YJL092W, strain hpr5, hits give low values 0.529 | locus YJL095W, strain BCK1 (second series), hits give low values 0.121 | locus YJL095W, strain BCK1, hits give low values 0.192 | locus YJL115W, strain asf1, hits give low values 0.431 | locus YJL129C, strain trk1, hits give low values 0.396 | locus YJL154C, strain vps35, hits give low values 0.489 | locus YJL164C, strain tpk1, hits give low values 0.339 | locus YJL166W, strain qcr8, hits give low values 0.327 | locus YJL187C, strain SWE1, hits give low values 0.434 | locus YJR066W, strain TOR1, hits give low values 0.174 | locus YKL160W, strain elf1, hits give low values 0.507 | locus YKR026C, strain gcn3, hits give low values 0.665 | locus YKR091W, strain srl3, hits give low values 0.648 | locus YLL001W, strain dnm1, hits give low values 0.39 | locus YLL026W, hits give low values 0.444 | locus YLL041C, strain sdh2, hits give low values 0.584 | locus YLR027C, strain aat2, hits give low values 0.435 | locus YLR113W, strain HOG1, hits give low values 0.199 | locus YLR221C, strain rsa3, hits give low values 0.414 | locus YLR258W, strain gsy2, hits give low values 0.455 | locus YLR262C, strain YPT6 (second series), hits give low values 0.141 | locus YLR320W, strain mms22, hits give low values 0.266 | locus YLR342W, strain FKS1, hits give low values 0.443 | locus YLR357W, strain rsc2, hits give low values 0.534 | locus YLR370C, strain arc18, hits give low values 0.293 | locus YLR384C, strain iki3, hits give low values 0.401 | locus YML120C, strain ndi1, hits give low values 0.334 | locus YMR058W, strain fet3, hits give low values 0.33 | locus YMR125W, strain sto1, hits give low values 0.699 | locus YMR129W, hits give low values 0.557 | locus YMR205C, strain PFK2, hits give low values 0.356 | locus YMR231W, strain pep5, hits give low values 0.296 | locus YNL071W, strain lat1, hits give low values 0.306 | locus YNL183C, strain NPR1, hits give low values 0.159 | locus YNL209W, strain ssb2, hits give low values 0.252 | locus YNL248C, strain rpa49, hits give low values 0.336 | locus YNL322C, strain KRE1 (second series), hits give low values 0.424 | locus YNR049C, strain mso1, hits give low values 0.489 | locus YOR001W, strain rrp6, hits give low values 0.446 | locus YOR070C, strain gyp1, hits give low values 0.439 | locus YOR080W, strain dia2, hits give low values 0.435 | locus YOR083W, strain WHI5, hits give low values 0.399 | locus YOR106W, strain vam3, hits give low values 0.193 | locus YOR231W, strain MKK1, hits give low values 0.197 | locus YOR265W, strain rbl2, hits give low values 0.447 | locus YOR270C, strain vph1, hits give low values 0.165 | locus YOR290C, strain snf2, hits give low values 0.282 | locus YPL051W, strain arl3, hits give low values 0.168 | locus YPL078C, strain atp4, hits give low values 0.344 | locus YPL106C, strain sse1, hits give low values 0.491 | locus YPL240C, strain hsp82, hits give low values 0.497 | locus YPL256C, strain CLN2, hits give low values 0.228
